Screen size: about 53,000 sequences; about 3,700 (7%) were called active.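 Rule for the calls: active = gene knockdowns whose robust z-score for IL-1 alpha signal is at least 2 or at most -2, so actives lie on both sides; inactive = the rest.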 Many of the other results were omitted from the sample, so actives are more common in it than they were.

This assay is described as follows: Components of the Cytosolic LPS Sensing Pathway: Gene Identification via Genome-wide siRNA Screen.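 Note: robust z of the log signal after scaling to non-targeting control siRNA wells of the plate.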 The note with it: RAW264.7 macrophages, IL-1a HTRF, actives lie on both sides, screened at 100 nM (by protocol), cells primed 5 h with Pam3CSK4 first. Put shortly:
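RAW264.7 mouse macrophages reverse-transfected with single siRNAs (100 nM final) for 48h, primed with Pam3CSK4 for 5 hours, then transfected with LipidA for 24 hour. Supernatant IL-1a read by HTRF; values normalized to negative-control median, log-transformed robust z-scores.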
(In general: In TR-FRET formats the signal depends on donor and acceptor labels being close together.)
On to GCAUAGAUUGAUGGCUAAUTT against Chd8, for which the z-score was 1.18 (inactive).
The figure for CCAGACUGAGAAGAUAUGATT against Meox2 is -0.146 (inactive); for GGUUGGCUUCAAAAAUAUGTT against Psmb1 it is -1.04 (inactive).
With GGCUAAAUGCCGAUGUACUTT against Gapvd1, the z-score was 2.08 (active).
Turning to GGCACCCAUUCCUAAAAUGTT against Hmgn5, the z-score was -0.929 (inactive).
The figure for CCACUAUGAAUCGUGGUUCTT against Sp6 is 0.731 (inactive).
In the case of CCAAUGUGCGAGCAAAGAUTT against Arid5a, the z-score was 2.48 (active).
As to GGGCAACACAGGACAUCUATT against Amot, the z-score is -0.35 (inactive).
As for GGACACUUUCCAAUGGUGATT against Npsr1, the z-score is 1.25 (inactive).
The figure for GGAGAAGUUUAAGGAGAUUTT against Dnajb5 is 1.54 (inactive); for CGCAGCUUUCUAUACUGGCTT against Ngf it is 2.41 (active); for GGGCUAUGUUCGAAGUAAATT against Kbtbd3 it is -0.848 (inactive).
Regarding GGCAAACAUCUGUAUCUAUTT against Golph3, the z-score was -0.571 (inactive).
The figure for GCCUAGCAAUGACUGGGAUTT against Sdhaf2 is -0.635 (inactive).
The figure for GGACAAAUCUUUGUUUAGCTT against Plscr3 is -0.0965 (inactive).
For CAAUCCUCAACGAUUACAUTT against Ncor1, the z-score is 2.05 (active).
As for CCAAUCAACCCUCUAAGCATT against Nphp4, the z-score was 0.576 (inactive).
The figure for CACGGUACAGUACGAUUGATT against Rcan2 is 0.143 (inactive); for GGACCUCCACCGUUACUACTT against Sgsh it is 0.367 (inactive); for GGGUUUCAGUCUUCUUAUCTT against Olfr556 it is -0.891 (inactive).
Turning to GGGACCCAAGGAUAUGAAUTT against Rbsn, the z-score is 0.6 (inactive).
The figure for GAGCAGAGGAUUGAUGCACTT against Nlrp4g is 0.918 (inactive).
Consider GGUAUGAGUACAAAUACUGTT against Tek, for which the z-score is 1.97 (inactive).
As for GGUAAUGGGAGCUAGUUUATT against 6330549D23Rik, the z-score is -0.259 (inactive).
With CCAAAGGGAAGAGUUAUGCTT against Tmem126b, the z-score is 2.34 (active).
Regarding CCAUUACAUCAGCUUUAUUTT against Pamr1, the z-score is -0.845 (inactive).
As to GGUCUUGCUGUUCGAAGAATT against Gsx1, the z-score was 0.417 (inactive).
For CCUGAUUGUCACUCCUUUUTT against Pde4b, the z-score is 0.753 (inactive).
As to GGACCUCCUCCCAAAGAUATT against Snrpb, the z-score was -2.83 (active).
As to GCGGUUCCAAGAUUGUUGUTT against Armc8, the z-score was 0.109 (inactive).
The figure for CGGAACAUGGAGUUUAAGCTT against Slfnl1 is 2.3 (active); for CCUCAUGGUGAUGAUAUCCTT against Taar6 it is -1.35 (inactive).
The figure for GGCUUCAGAUUUCGAUAUGTT against Nfkb2 is 1.02 (inactive); for GCCCUCAUACCUACUAUGUTT against 4631405J19Rik it is 0.787 (inactive).
The figure for GCCAUCAAUGAUGUGCUCUTT against Zswim5 is -0.186 (inactive); for GGGAAGCUGAUUAUACAUUTT against Serpinf1 it is 3.22 (active); for CGAACAUUCCUUCCAUAACTT against Kcnd3 it is 0.609 (inactive).
Regarding GUCUACAUCAACAUGCCUGTT against Hcst, the z-score was 0.729 (inactive).
GGAAAAGCAGACAUGUGAUTT against Dedd: the z-score was -0.875 (inactive).
For the sequence GGUUAUCAGUUGCAUUGUUTT against Gpr37l1, the z-score was 0.809 (inactive).
As to GGAGGAUGAUGAGGAGGAUTT against Ppp1r1b, the z-score was 2.35 (active).
The figure for CCAUAUCUCAUGAGGAAGGTT against Olfr1368 is 1.53 (inactive).
Regarding GCUAAACAGACAACUCAACTT against Rufy2, the z-score is 1.04 (inactive).
With CCUACAGAGUACAGAUUAUTT against Atp6v0d1, the z-score is -0.228 (inactive).
Regarding GGUGUUCAACUCCACUAUGTT against Nhlrc1, the z-score was 0.511 (inactive).
The figure for GCGGGAUUGGUCAUUCCACTT against Mrpl45 is 2.97 (active); for CCUGGCUUACAGUACAUGCTT against Adarb1 it is 1.21 (inactive); for CCGUCAUCCGAGCAAUCAGTT against Kcnq5 it is -0.248 (inactive).
On to GGAUGUGUCAGAAAAGUUATT against Lars2, for which the z-score is 0.641 (inactive).
Take GGAUAUGCUGAGGUGGUGGTT against Cpsf7: the z-score is -1.07 (inactive).
For “CCCUUACAACUCAAGUAUCTT against Lrig3”, the z-score is 2.1 (active).
In the case of GGAGAAACUAUGAUCUUUATT against Mmp13, the z-score is 0.117 (inactive).
For GCCAUGUUCCCAUUUAACUTT against A730018C14Rik, the z-score was 1.34 (inactive).
On to GCAAUGGUUUCGGCUACGATT against Hoxb3, for which the z-score was 2.18 (active).
Regarding GCCCAUCUGAUGAAUACAATT against Mrto4, the z-score is 1.45 (inactive).
Regarding GGUUGACCUGUGCUUUUCGTT against Arr3, the z-score was -0.625 (inactive).
For GGAAAAACGUGGUGAACUATT against Zeb2, the z-score was 0.7 (inactive).
Take GGUUCUUAUCUCUAUUCAGTT against Olfr1270: the z-score is 0.432 (inactive).
Take CCCUGACCUUGUGGUAGAATT against Aspdh: the z-score is -0.165 (inactive).
With GGUUUUAAUUUCAACUGUCTT against Tpp1, the z-score is -0.468 (inactive).
As to CCGCAGUUGUCUUUCAAGATT against Dcaf1, the z-score was 0.724 (inactive).
Consider GGAUUCCUCUAACACAUUUTT against Keg1, for which the z-score was 2.07 (active).
In the case of GCUCCUACAGAGAAUAAGATT against Eny2, the z-score was -1.7 (inactive).
Turning to GGGCAAAGCCUUCAACCCUTT against Insl6, the z-score is -0.038 (inactive).
For CGUGGCUAAACAAAGAGCUTT against Sass6, the z-score was -0.841 (inactive).
Turning to GGAGCGUACCAUGAUCGAUTT against Parvb, the z-score is -2.17 (active).
Regarding CCAGUGUUUGACUUGACCATT against Dpysl3, the z-score was 0.228 (inactive).
On to GCAAAGACGAAAUGCCGAGTT against Ttc32, for which the z-score is -0.23 (inactive).
With GGAACUGAUUGAAAACAUCTT against Syce2, the z-score is 2.97 (active).

Values taken from PubChem BioAssay AID1508600 (Functional Genomics Laboratory (NCATS/FGL), 2020).
